According to PubChem BioAssay (Tox21):
Inconclusive results are not listed. The source made the active and inactive calls. Calls follow the shape of the full dose curve.

How the values were obtained:
[1] = target: Acetylcholinesterase (Homo sapiens) (UniProt P22303); test: Acetylcholinesterase (AChE) small molecule antagonists: colormetric cell-based qHTS assay (AID 1347395); also: nearly all actives have a fitted effect of over 30% in size; also: potency is read from the fitted curve at half-maximal effect
Outline: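 Quantitative HTS in attached SH-SY5Y cells: 30 min compound exposure, then 90 min with acetylthiocholine and DTNB at 37 C; colour from thiocholine reports AChE activity.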

[2] = target: Acetylcholinesterase (Homo sapiens) (UniProt P22303); test: Acetylcholinesterase (AChE) small molecule antagonists: enzyme-based qHTS assay (AID 1347397); settings: Potency: AChE enzyme activity inhibition; outcome: AChE enzyme activity inhibition; also: nearly all actives have a fitted effect of over 55% in size; also: potency is read from the fitted curve at half-maximal effect
Outline: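 Human recombinant acetylcholinesterase; substrate acetylthiocholine; thiocholine quantified with DTNB (colorimetric). Compound preincubation 30 min RT; reaction 10 min RT.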

[3] = target: Acetylcholinesterase (Homo sapiens) (UniProt P22303); test: Acetylcholinesterase (AChE) small molecule antagonists: fluorescence cell-based qHTS assay (AID 1347398); settings: Potency: AChE activity; outcome: AChE activity; also: nearly all actives have a fitted effect of over 50% in size; also: potency is read from the fitted curve at half-maximal effect
Outline: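 Thiocholine generated from acetylthiocholine by SH-SY5Y cell AChE is detected with Thiolite Green (Ex/Em 490/520 nm) after 40 min at room temperature, following 30 min compound pretreatment at 37 C.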

[4] = target: Acetylcholinesterase (Homo sapiens) (UniProt P22303); test: Acetylcholinesterase (AChE) small molecule antagonists: enzyme-based qHTS assay with human liver microsomes (AID 1347399); settings: Potency: qHTS inhibition; outcome: qHTS inhibition; also: nearly all actives have a fitted effect of over 60% in size
Outline: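 Recombinant human AChE (50 mU/mL in the enzyme mix) and human liver microsomes (0.25 mg/mL final) were preincubated with compound and NADPH (0.25 mg/mL final) for 30 min at 37 C. Acetylthiocholine/DTNB was then added; thiocholine was read colorimetrically after 10 min at room temperature.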

Measured: Potency

Chain of Acetylcholinesterase (Homo sapiens) (P22303 whole entry, looked up): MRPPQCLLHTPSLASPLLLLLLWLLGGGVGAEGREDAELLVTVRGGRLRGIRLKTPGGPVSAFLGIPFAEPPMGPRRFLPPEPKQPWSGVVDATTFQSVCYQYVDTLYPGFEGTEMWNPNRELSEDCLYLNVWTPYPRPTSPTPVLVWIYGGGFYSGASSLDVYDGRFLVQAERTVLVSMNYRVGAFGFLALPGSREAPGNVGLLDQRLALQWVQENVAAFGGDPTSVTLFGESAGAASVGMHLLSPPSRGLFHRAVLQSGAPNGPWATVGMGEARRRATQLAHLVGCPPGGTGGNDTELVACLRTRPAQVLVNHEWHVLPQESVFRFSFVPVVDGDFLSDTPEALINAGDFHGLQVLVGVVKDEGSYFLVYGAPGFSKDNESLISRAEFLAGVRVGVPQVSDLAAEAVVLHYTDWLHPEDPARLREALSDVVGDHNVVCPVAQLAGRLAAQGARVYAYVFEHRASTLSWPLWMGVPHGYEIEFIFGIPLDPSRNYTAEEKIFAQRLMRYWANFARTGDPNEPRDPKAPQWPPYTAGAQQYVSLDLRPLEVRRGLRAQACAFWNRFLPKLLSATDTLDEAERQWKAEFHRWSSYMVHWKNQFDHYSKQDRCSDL

CC(=O)O[C@@H]1C[C@@H]2CC[C@@]1(C)C2(C)C
inactive: all assays above

Cc1cn[nH]c1
inactive: all assays above

CC(C)=CCOc1ccc(/C=C/C(=O)c2ccc(OCC=C(C)C)cc2OCC(=O)O)cc1
inactive: all assays above

CCOc1ccccc1OCC
inactive: all assays above

Oc1cccc(O)c1O
inactive: all assays above

CCCCCCOC(=O)c1ccccc1
inactive: all assays above

CCCCCCCCc1ccc(S(=O)(=O)O)cc1
inactive: all assays above

CCCCCCC(C)Nc1ccc(Nc2ccccc2)cc1 (centres undefined)
inactive: all assays above

C=CCc1ccccc1OCC(O)CNC(C)C (centres undefined)
inactive: all assays above

CC=O
inactive: [4]
active: [1] 41.8 µM | [2] 74.3 µM | [3] 26.4 µM

CCOC(=O)[C@H](CCc1ccccc1)N[C@@H](C)C(=O)N1Cc2cc(OC)c(OC)cc2C[C@H]1C(=O)O
inactive: all assays above

CC(C)=CCC[C@H](C)CCO
inactive: all assays above

O=[N+]([O-])c1cccc(I)c1
inactive: all assays above

CC(C)(C)c1ccc(OCC2CO2)cc1 (centres undefined)
inactive: all assays above

Cc1ccc(CO)cc1
inactive: all assays above

O=C(O)CNC(=O)c1ccc([N+](=O)[O-])cc1
inactive: all assays above
